From article PMC5515408, “Sequence-specific DNA binding by MYC/MAX to low-affinity non-E-box motifs”
Whole data set: some 4,500 sequences, median “log2 normalized fluorescence” near -0.34, cut for the highest 2% near 3.3. The list comes from a sample in which the highest values are over-represented; it also holds similar and randomly drawn sequences.

What follows are sequences tested against MAX:MAX (p21) (human, UniProt P61244-2 1-151) (assay: protein-binding microarray (anti-MAX antibody); PBM: 15 mM Tris-HCl pH 7.5, 100 mM KCl, 0.075% NP40, 7.5 mM beta-mercaptoethanol, 375 ng/ul BSA, 8 ng/ul poly(dA-dT):(dA-dT), 550 ng complex, 60 min, room tempe; high values mean tight binding). Conditions: protein: recombinant; tags: 6xHis; chain copies: 2; label: 3' end of printed strand (linker) attached to glass slide; dsDNA, one strand shown.
Sequence of MAX:MAX (p21) (P61244 other isoform, or with tags, fused parts or gaps): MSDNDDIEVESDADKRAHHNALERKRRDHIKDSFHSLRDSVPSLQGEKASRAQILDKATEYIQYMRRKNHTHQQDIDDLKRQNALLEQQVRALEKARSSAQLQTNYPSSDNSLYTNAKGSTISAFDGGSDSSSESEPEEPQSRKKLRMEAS
In short: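 For each of ~5000 unique double-stranded 12-nt sequences, spotted in triplicate on a custom Agilent glass array, binding of His-tagged human MYC:MAX or MAX:MAX dimers is reported as log2 normalized fluorescence. The dimers (550 ng, E. coli-expressed) were incubated for 60 min at room temperature in Tris-KCl buffer, pH 7.5, with NP40, BSA and poly(dA-dT) competitor. Detection used anti-MAX and secondary antibodies with a 543 nm scan.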
For “CCGGCTAACACGTAGTATTAATAGCTAAGATTACTATATCGACG”, the binding signal was 1.92 log2 normalized fluorescence. With “CCGGCCGACCCGTGGTTTTAATAGCTAAGATTACTATATCGACG” the binding signal was 2.34 log2 normalized fluorescence. With “CCGGCGGGCACGTGGGATTAATAGCTAAGATTACTATATCGACG” the binding signal was 3.48 log2 normalized fluorescence. In the case of “CCGGCTGGCACGTGGGATTAATAGCTAAGATTACTATATCGACG”, the binding signal is reported as 3.64 log2 normalized fluorescence. With “CCGGCTGACACGTGAGATTAATAGCTAAGATTACTATATCGACG” the binding signal was 3.29 log2 normalized fluorescence. “CCGGCTGAGTCTGCGTATTAATAGCTAAGATTACTATATCGACG” was tested, and the binding signal was -0.699 log2 normalized fluorescence. In the case of “CCGGCTGACAAAGTGTATTAATAGCTAAGATTACTATATCGACG”, the binding signal is reported as -0.349 log2 normalized fluorescence. “CCGGCTGACCTGCTGTATTAATAGCTAAGATTACTATATCGACG” was tested, and the binding signal was 0.214 log2 normalized fluorescence. In the case of “CCGGCTGAACAAAGGTATTAATAGCTAAGATTACTATATCGACG”, the binding signal is reported as -0.6 log2 normalized fluorescence. “CCGGCTGAGGTCTTGTATTAATAGCTAAGATTACTATATCGACG” was tested, and the binding signal was -0.72 log2 normalized fluorescence. With “CCGGCTGATCAGAGGTATTAATAGCTAAGATTACTATATCGACG” the binding signal was -0.421 log2 normalized fluorescence. With “CCGGCTTTCACATGGTATTAATAGCTAAGATTACTATATCGACG” the binding signal was 3.34 log2 normalized fluorescence. With “CCGGCTGATGGTCTGTATTAATAGCTAAGATTACTATATCGACG” the binding signal was 0.348 log2 normalized fluorescence. “CCGGCCCACACGTGGTATTAATAGCTAAGATTACTATATCGACG” was tested, and the binding signal was 2.95 log2 normalized fluorescence. “CCGGCCGACACGTGTTATTAATAGCTAAGATTACTATATCGACG” was tested, and the binding signal was 3.4 log2 normalized fluorescence. For “CCGGCTGCCATGTGGTTTTAATAGCTAAGATTACTATATCGACG”, the binding signal was 3.15 log2 normalized fluorescence. “CCGGCTGAGGCGCAGTATTAATAGCTAAGATTACTATATCGACG” was tested, and the binding signal was -0.509 log2 normalized fluorescence. With “CCGGCTGAAGCCCGGTATTAATAGCTAAGATTACTATATCGACG” the binding signal was -0.644 log2 normalized fluorescence. “CCGGCTGATGTTGAGTATTAATAGCTAAGATTACTATATCGACG” was tested, and the binding signal was -0.163 log2 normalized fluorescence. “CCGGCCGCCACGTGGTATTAATAGCTAAGATTACTATATCGACG” was tested, and the binding signal was 3.32 log2 normalized fluorescence. For “CCGGCTCACACGTGGGCTTAATAGCTAAGATTACTATATCGACG”, the binding signal was 3.27 log2 normalized fluorescence. With “CCGGCTGACACGTGGCTTTAATAGCTAAGATTACTATATCGACG” the binding signal was 3.04 log2 normalized fluorescence. For “CCGGCTTGCACGTGGTTTTAATAGCTAAGATTACTATATCGACG”, the binding signal was 3.23 log2 normalized fluorescence. For “CCGGCTGTGACGTGGTATTAATAGCTAAGATTACTATATCGACG”, the binding signal was 1.45 log2 normalized fluorescence.
